Sampled rows, rich in hits. Any-hit rate of the full collection: about 9%.
ALDH1A1 inh: qHTS Assay for Inhibitors of Aldehyde Dehydrogenase 1 (ALDH1A1); Purified ALDH1A1, NADH fluorescence, propionaldehyde substrate; 220,000 tested, 7.3% active; Aldehyde dehydrogenase 1A1 (Homo sapiens), P00352; Potency, µM (titrated, usually from 75.3 µM), without a hit: top-dose activity, negative = inhibition, actives largely listed as inhibitors;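 note: potency is the fitted concentration of half-maximal effect; plate controls were no enzyme wells and a reference inhibitor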
IMPase inh: qHTS Assay for Identifying the Cell-Membrane Permeable IMPase Inhibitors. Inositol monophosphatase 1 (Rattus norvegicus), P97697. CHO-M1 cells, IP1 accumulation, HTRF TR-FRET ratio. inhibition (IP1 accumulation), % at 46.1 µM. 120,000 tested, under 10 active; active = well fitted curve in the direction sought with a large enough effect in the signal ratio, not every such curve was filed as active; inconclusive = small, poorly fitted or top-dose-only effect, or a change in a side signal; inactive = no such curve, though single readings can be large or run the other way; the % refers to the signal ratio;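 note: cells stimulated with carbachol in lithium chloride buffer; plate controls were DMSO basal wells for no effect and reference inhibitor wells for full effect; higher means more IMPase inhibition seen as more IP1 and lower FRET ratio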
Target sequence (P97697 whole entry, looked up): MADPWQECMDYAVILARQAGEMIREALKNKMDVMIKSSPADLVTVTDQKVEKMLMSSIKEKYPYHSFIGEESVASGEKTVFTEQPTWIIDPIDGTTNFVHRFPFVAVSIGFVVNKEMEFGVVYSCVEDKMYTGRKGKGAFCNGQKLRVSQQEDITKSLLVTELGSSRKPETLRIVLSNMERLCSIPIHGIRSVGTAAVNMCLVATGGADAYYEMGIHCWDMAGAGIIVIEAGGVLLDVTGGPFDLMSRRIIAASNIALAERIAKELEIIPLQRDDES
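Measured: the HTRF emission ratio (665/620 nm) plus the 620 nm donor channel, each fitted to the Hill equation to give AC50. Cells were CHO-M1 given compounds up to 46 uM and a 30 min carbachol stimulation at 37C.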
HPGD block: qHTS Assay for Inhibitors of HPGD (15-Hydroxyprostaglandin Dehydrogenase) | 15-hydroxyprostaglandin dehydrogenase [NAD(+)] (Homo sapiens), P15428 | purified HPGD, NADH fluorescence kinetic, PGE2 substrate | Potency, µM, for the others: at the highest dose activity change, negative = inhibition, hits mostly inhibitors | 150,000 tested, 4.3% active | AID 894, 2007; note: potency is the fitted concentration of half-maximal effect
Target sequence (P15428 whole entry, looked up): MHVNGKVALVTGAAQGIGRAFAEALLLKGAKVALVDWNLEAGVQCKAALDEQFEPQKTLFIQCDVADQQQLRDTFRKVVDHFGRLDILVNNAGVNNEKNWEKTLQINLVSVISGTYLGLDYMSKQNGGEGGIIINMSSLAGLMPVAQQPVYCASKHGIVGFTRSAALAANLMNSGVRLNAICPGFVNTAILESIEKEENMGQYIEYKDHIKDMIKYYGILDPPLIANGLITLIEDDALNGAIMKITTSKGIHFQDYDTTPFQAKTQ
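NADH formation kinetics: reaction with 30 uM PGE2 and 1 mM NAD+ (final), 20 nM enzyme, Tris-HCl pH 8 with Tween 20, after 15 min compound preincubation at room temperature. Fluorescence change, last versus first of five reads.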
Numbers without * were called inactive; u = inconclusive; x = no result given; ! = a repeat was not active; [ ] = dose if it differs, or a comment. Unless noted, calls come from the whole dose curve; as a rule, active = well fitted inhibition curve with a large enough effect (not every such curve was filed as active); inconclusive = small, poorly fitted or top-dose-only effect, or another doubt; inactive = no such curve, though single readings can be large or run the other way. Unless noted, % is set by controls: 0 for no effect and ±100 for the full control effect.

SMILES	ALDH1A1 inh	IMPase inh	HPGD block
COc1cc(/C=C/C(C)=O)cc(OC)c1OC	-3.0%	0.8	-23.8%
COC(=O)c1c(C)c2c(c(C)c1O)OC(=O)c1c(C)c(Cl)c(O)c(Cl)c1O2	7.6%	x	7.08µM*!
O=C(CN1C(=O)C2C3C=CC(C4CC34)C2C1=O)Oc1ccccc1 (stereo not given)	-3.9%	x	x
N#Cc1c(/N=C/c2cccs2)sc2c1CCC2	u	-11.4	20µM*
COc1cc(OC)cc(C(=O)N2CCN(Cc3ccccc3C(F)(F)F)CC2)c1	14.1µM*	11.7	x
CC(=O)Nc1nc(NC(=O)/C=C/c2ccccc2)n(-c2ccccc2)n1	7.0%	x	-4.1%
CC(C)=CCSc1nnc([C@@H](NC(=O)OC(C)(C)C)C(C)C)o1	-5.4%	-4.7	-3.4%
O=S(=O)(CCSc1nc2ccccc2o1)c1nc2ccccc2s1	0.282µM*	0.5	-3.0%
S=C(NCc1cccnc1)Nc1ccc(Oc2ccc(Cl)cc2)cc1	3.9%	x	x
Cc1cc(C)n2nc(C(=O)N/N=C/c3cccs3)nc2n1	0.3%	x	x
O=C(Nc1nnc(Cc2ccccc2)s1)c1ccco1	-8.1%	2.0	-11.6%
COc1ccc(-c2csc(N3CCC(C(N)=O)(N4CCCCC4)CC3)n2)cc1	u	-1.6	-9.0%
Cc1cc(C)nc(SCC(=O)Nc2ccc(S(=O)(=O)Nc3onc(C)c3C)cc2)n1	25.5%	2.9	-5.1%
CN(C)CCc1c[nH]c2ccc(CC3COC(=O)N3)cc12 (stereo not given)	-0.1%	x	-5.1%
CCOC(=O)C(=NCCCN(C)C)NNc1cc(C(F)(F)F)ccc1Cl	-4.9%	x	x
Cc1ccc(C)c(-n2nnnc2SCC(=O)Nc2cccc(-c3nnc4n3CCCCC4)c2)c1	7.08µM*	-1.4	-16.6%
Cc1ccc(-c2csc3n[nH]c(=S)n23)cc1	u	7.9	28.2µM*
CC(=O)c1cccc(NC(=S)NC(=O)c2ccc(C)cc2Cl)c1	8.91µM*	x	x
c1csc(CNc2nc(-c3ccoc3)nc3ccccc23)c1	-8.9%	x	x
Cc1ccc(N2C(=O)CC(Sc3nc(-c4ccccc4)c4cc(Cl)ccc4n3)C2=O)c(C)c1 (stereo not given)	-1.5%	-14.3	u
COc1cc(CNn2c(C)n[nH]c2=S)cc(Br)c1OCc1ccc(F)cc1	28.2µM*	x	15.8µM*
COCCCNC(=O)CNC(=S)N(Cc1ccc(F)cc1)C1CCCCC1	u	u	-4.1%
Cc1ccc(C(=O)NCC(=O)O)o1	2.5%	x	x
COC(=O)Nc1nn(-c2ccc(OC)cc2)c(=O)c(C#N)c1C	25.1µM*	x	x
CCN1C(=O)C(=O)N(CC(=O)Nc2ccccc2Oc2ccccc2)C1=O	0.4%	x	x
SMILES	ALDH1A1 inh	IMPase inh	HPGD block
COc1cc(S(=O)(=O)N2CCOCC2)ccc1NC(=O)COC(=O)COc1ccccc1	2.6%	x	x
CC1CC(C)CN(S(=O)(=O)N2CCC(C(=O)NCCC3=CCCCC3)CC2)C1 (stereo not given)	14.8%	x	x
CC[C@H](C)[C@H]1O[C@]2(CC[C@@H]1C)C[C@@H]1C[C@@H](C/C=C(\C)[C@H](O[C@@H]3C[C@H](OC)[C@H](O[C@@H]4C[C@H](OC)[C@@H](O)[C@H](C)O4)[C@H](C)O3)[C@@H](C)/C=C/C=C3\CO[C@@H]4[C@H](O)C(C)=C[C@@H](C(=O)O1)[C@]34O)O2	-16.5%	x	x
O=C(N/N=C/c1ccccc1)c1ccc(N2CCOCC2)c([N+](=O)[O-])c1	u	x	-26.3%
Cc1ccc2cc(S(=O)(=O)NCCCN3CCOCC3)ccc2c1	2.0%	x	x
Cn1c(=O)cc(OCCCC(=O)N2CCCCC2)c2ccccc21	-4.5%	9.8	7.08µM*
Cc1cccn2c(=O)c(/C=C(\C#N)C(=O)NC3CCS(=O)(=O)C3)c(N3CCC(C(N)=O)CC3)nc12 (stereo not given)	4.5%	-16.0	u
Cc1ccc2nc3ccc(N4CCN(C)CC4)nn3c(=O)c2c1	u	4.4	-22.6%
Nc1nnc(CCCCCc2nnc(N)s2)s1	-12.0%	x	x
CC1=NN(c2ccc(Cl)cc2)C(=O)C1C(c1ccccc1O)c1c(C)[nH]n(-c2ccc(Cl)cc2)c1=O (stereo not given)	7.51µM*	2.7	7.94µM*
COc1ccc(-n2c(C)c3c(OC)cccc(=O)c3c2C)cc1	0.1%	0.8	-24.7%
CCOC(=O)CSc1nc2ccc(NC(=O)CSc3nnnn3Cc3ccccc3)cc2s1	14.1µM*	0.4	-10.9%
CCCCC(CC)C(=O)Nc1ccc(C)c(O)c1 (stereo not given)	-0.9%	x	x
Cc1ccc(/C=N/n2c(COc3ccccc3)n[nH]c2=S)o1	11.5%	x	x
CCOC(=O)c1c(NC(=O)c2ccccc2C)sc2c1CC(C)(C)OC2	u	2.7	u
CSc1ccc(C(=O)C2CCCN(C(=O)CCCn3cncn3)C2)cc1 (stereo not given)	15.8µM*	x	x
Cc1cccc(Cn2ccc(NC(=O)c3ccc4c(c3)OCO4)n2)c1	-4.0%	x	x
Cc1cccc(NCc2ccc(O)c3ncccc23)c1	2.82µM*	x	x
O=C(NCc1ccccc1)c1ccc(-c2ccccc2F)o1	-2.0%	5.3	-17.5%
CNC(=O)CN(C1CCCCC1)S(=O)(=O)c1ccc(OC)c(Cl)c1	1.4%	-3.8	-8.2%
CCOC(=O)c1cc(-c2ccc(/C=C3/C(=O)NC(=O)C(C#N)=C3C)o2)ccc1Cl	8.91µM*	-5.2	22.4µM*
Cc1ccc(C(=O)Oc2ccc3c(c2)ncn3C)cc1	-13.2%	-7.4	7.94µM*
CCOC(=O)c1ccc(N=Cc2nc(-c3ccccc3)oc2OC(C)=O)cc1	22.4µM*	-1.2	15.8µM*
CCc1ccccc1OCc1nc2ccc(S(=O)(=O)N3CCOCC3)cc2[nH]1	u	-2.6	-21.5%
CC(=O)NCCC(=O)NCc1ccc(F)cc1	-9.8%	1.8	-8.8%
SMILES	ALDH1A1 inh	IMPase inh	HPGD block
O=C(CSc1ncc(-c2ccccc2)nn1)NCc1ccco1	-3.4%	-0.8	-23.6%
Cc1ccc(C2CC(c3ccc(NS(C)(=O)=O)cc3)=NN2C(=O)c2ccco2)cc1 (stereo not given)	u	x	-12.5%
CCOc1ccc(Br)cc1S(=O)(=O)Nc1ccc(N2CCOCC2)cc1	8.8%	0.8	0.7%
COc1ccc(CCNC(=O)c2ccc3c(=O)n(Cc4ccco4)c(=S)[nH]c3c2)cc1OC	2.51µM*	3.4	-18.1%
CC(=NC1CC1)c1c(-c2ccccc2)[nH]n(-c2nc3ccccc3s2)c1=O	-2.2%	-3.9	-9.9%
Cc1ccc(NC(=O)CSC(N)=O)cc1Cl	3.55µM*	-3.2	-13.1%
CCOC(=O)CN1CC23C=CC(O2)C(C(=O)NCc2cccs2)C3C1=O (stereo not given)	12.2%	0.8	-3.3%
Cc1ccc(CNc2oc(-c3ccco3)nc2S(=O)(=O)c2ccccc2)cc1	28.2µM*	15.5	-24.9%
COC1=C(Nc2ccc(O)cc2)C(=O)c2ccccc2C1=O	17.8µM*	x	28.2µM*
CCCC(=O)N1CCN(c2ccc(NC(=O)c3ccc([N+](=O)[O-])o3)cc2Cl)CC1	17.8µM*	x	x
Cc1cc(C)c2[nH]c(=O)c(CN(Cc3ccc4c(c3)OCO4)Cc3nnnn3C3CCCC3)cc2c1	u	6.0	-26.0%
CC(=O)OC1CC2C(C)(C)C(=O)C3OC3[C@]2(C)C2CC[C@@]3(C)C(c4ccoc4)OC(=O)C4OC43[C@]12C (stereo not given in full)	-2.6%	x	0.4%
COc1cc(C)c(NC(=S)NCCCN2CCOCC2)cc1OC	-4.1%	x	x
S=C(Nc1ccc(Cl)c(Cl)c1)N1CCOCC1	7.4%	x	-1.1%
